Results taken from PubChem BioAssay.
Values joined by “and” are separate entries in the source; they are usually repeats but may differ in a detail not shown here. Equal entries are not always repeated. Active and inactive are the calls of the source.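 The calls were made as follows, unless noted: active = thallium flux through the channel raised or lowered by more than 3 SD from vehicle-only wells, actives on both sides; inactive = the rest.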

What was measured:
[1] = liver-stage malaria parasite growth inhibition, primary screen, cell-based, HepG2, luciferase luminescence, HepG2 viability (AID 624349; in the data active = parasite load remaining mostly below about 12%, no sharp cut-off; inactive = mostly above about 10%;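 also: 100% = mean of DMSO negative control wells on the same plate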); conditions: P. berghei liver stage in HepG2, luciferase luminescence, concentration not given here; parasite load remaining: stronger effect = lower value; viability: measured here: HepG2 viability without parasites
[2] = Cy5 fluorescence interference with SSB-bound oligo, artefact control for HCV NS3 helicase inhibitor project, biochemical, NIH Clinical Collection, E. coli SSB (AID 743268; call rule not given here)
[3] = tested on: Hepatitis C virus NS3 helicase; assay: HCV NS3 helicase inhibitors, primary screen, biochemical, fluorescence polarization, NIH Clinical Collection (AID 743270; call rule not given here); conditions: NS3 helicase binding to Cy5-dT15 DNA, stronger effect = higher value, concentration not given here
[4] = biological target: Single-stranded DNA-binding protein (Escherichia coli (strain K12)) (UniProt P0AGE0); assay: E. coli SSB displacement from DNA, counter-screen for HCV NS3 helicase inhibitor project, biochemical, fluorescence polarization, NIH Clinical Collection (AID 743271; in the data active = inhibition above about 28%); conditions: stronger effect = higher value, concentration not given here
[5] = fluorescence interference in NS3h assay format, artefact control for HCV NS3 helicase inhibitor project, biochemical, NIH Clinical Collection (AID 743272; call rule not given here;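 also: HCV NS3 helicase with a Cy5 labelled single stranded DNA probe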); conditions: fluorescence interference counterscreen, stronger effect = lower value
[6] = tested on: Neuropilin-2 / VEGF-C interaction (human); assay: inhibitors of NRP2–VEGF-C binding, biochemical, microplate binding format, z-score (AID 743281; call rule not given here); conditions: microplate NRP2/VEGF-C binding assay; stronger effect = lower value
[7] = modulation of C. elegans fzo-1 (AID 1259413; call rule not given here;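 also: fzo-1 mutant C. elegans worms in liquid wells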); conditions: C. elegans fzo-1 modulator screen, mean read-out; stronger effect = higher value
[8] = sensitizers of A549 cells to miR-34 induction, primary screen, imaging, A549 dox-inducible miR-34, nuclei and caspase counts (AID 1347080;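 active = compounds whose cell count with miR-34 switched on is under 0.7 times the count with it off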); conditions: A549 miR-34 inducible, Hoechst nuclei count, 48 h
F380Y = assay: modulators of BK channel variants, profiling panel, selectivity assay, cell-based, U2OS BacMam, thallium flux, beta subunits (AID 1259406); conditions: at 30 µM;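 also: initial slope of Thallos dye fluorescence rise after thallium is added; log ratio against the mean of 0.3% DMSO vehicle wells on the same plate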
F380Y/beta1 = assay: as above; conditions: at 30 µM
F380Y/beta2Delta = assay: as above; conditions: at 30 µM
F380Y/beta4 = assay: as above; conditions: at 30 µM
[9] = biological target: Calcium-activated potassium channel subunit alpha-1 (Homo sapiens) + Leucine-rich repeat-containing protein 26 (Homo sapiens) (UniProt Q12791+Q2I0M4); assay: as above; conditions: F380Y/Slo1WT/gamma1, at 30 µM
Sequence of Calcium-activated potassium channel subunit alpha-1 (Homo sapiens) + Leucine-rich repeat-containing protein 26 (Homo sapiens) (Q2I0M4 whole entry, looked up, one chain of several): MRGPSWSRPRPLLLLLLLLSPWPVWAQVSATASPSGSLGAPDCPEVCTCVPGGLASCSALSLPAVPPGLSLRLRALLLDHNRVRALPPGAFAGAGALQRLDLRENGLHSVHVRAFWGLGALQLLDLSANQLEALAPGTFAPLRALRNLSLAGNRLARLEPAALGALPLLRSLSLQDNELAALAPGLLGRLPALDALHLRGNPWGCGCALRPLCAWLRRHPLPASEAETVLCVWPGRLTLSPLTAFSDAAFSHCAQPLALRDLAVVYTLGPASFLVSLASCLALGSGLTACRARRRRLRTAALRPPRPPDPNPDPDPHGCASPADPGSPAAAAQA

R275C = assay: as above; conditions: at 30 µM
R275C/beta1 = assay: as above; conditions: at 30 µM
R275C/beta2Delta = assay: as above; conditions: at 30 µM
R275C/beta4 = assay: as above; conditions: at 30 µM
R275C/Slo1WT/beta2 = assay: as above; conditions: at 30 µM
[10] = differential killing of epithelial or mesenchymal cells, primary screen, imaging, PC-3E GFP, TEM4-18 mCherry, co-culture (AID 1345086;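 active = compounds killing one labelled cell type while sparing the other, by normalised counts and ratio limits, not self-fluorescent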;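 as to all read-outs here: cells exposed to compound for 72 h before imaging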;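 as to red/green cell ratio (normalised): normalised mesenchymal count divided by normalised epithelial count so high means epithelial killing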); conditions: imaging cell counts, at 1 µM; for red/green cell ratio (normalised): actives lie on both sides, counts scaled to control wells, 1 = unselective
[11] = measured here: relative caspase fold change +Dox/-Dox
[12] = measured here: total cells with miR-34 induction, stronger effect = lower value
[13] = measured here: total cells without miR-34 induction
[14] = measured here: epithelial PC-3E GFP cell survival
[15] = measured here: mesenchymal TEM4-18 mCherry cell survival

Oc1ccc2c3c1OC1C(O)CC[C@@]4(O)[C@@H](C2)N(CC2CCC2)CC[C@]314 (some centres undefined)
inactive: parasite load remaining [1] 133% | fluorescence ratio [2] 0.97 | inhibition [3] -1.98% | inhibition [4] 9.14% | fluorescence ratio [5] 0.88 | z-score [6] -0.335 | mean signal [7] 241
141%: viability [1]

O=C1CN=C(c2ccccc2)c2cc([N+](=O)[O-])ccc2N1
inactive: parasite load remaining [1] 89.5% | fluorescence ratio [2] 1.05 | inhibition [3] 5.94% | inhibition [4] 2.21% | fluorescence ratio [5] 1.04 | z-score [6] 1.12 | mean signal [7] 253 | fold change ([8]; stronger effect = lower value) 0.945 | log fold change Tl+ flux (F380Y) 0.0223 | log fold change Tl+ flux (F380Y/beta1) -0.0368 | log fold change Tl+ flux (F380Y/beta2Delta) 0.0172 | log fold change Tl+ flux (F380Y/beta4) 0.0387 | log fold change Tl+ flux [9] 0.000443 | log fold change Tl+ flux (R275C) -0.0214 | log fold change Tl+ flux (R275C/beta2Delta) 0.0168 | log fold change Tl+ flux (R275C/beta4) 0.0133 | log fold change Tl+ flux (R275C/Slo1WT/beta2) 0.00947
active: log fold change Tl+ flux (R275C/beta1) -0.097
9060: cell count [8, 12]
68.5%: viability [1]
1.76: fold change [8, 11]
9590: cell count [8, 13]

CN1CC[C@@H](c2ccc(F)cc2)[C@H](COc2ccc3c(c2)OCO3)C1
inactive: parasite load remaining [1] 84.5% | fluorescence ratio [2] 1.01 | inhibition [3] 2.77% | inhibition [4] 0.67% | fluorescence ratio [5] 0.93 | z-score [6] -0.473 | log fold change Tl+ flux (F380Y) 0.106 | log fold change Tl+ flux (F380Y/beta1) 0.0692 | log fold change Tl+ flux (F380Y/beta2Delta) 0.045 | log fold change Tl+ flux [9] -0.0237 | log fold change Tl+ flux (R275C) -0.0665 | log fold change Tl+ flux (R275C/beta2Delta) 0.0265 | log fold change Tl+ flux (R275C/Slo1WT/beta2) -0.033
active: log fold change Tl+ flux (F380Y/beta4) 0.102 | log fold change Tl+ flux (R275C/beta1) 0.146 | log fold change Tl+ flux (R275C/beta4) 0.0863
65.3%: viability [1]

C[C@]12CC[C@H]3[C@@H](CCC4=CC(=O)CC[C@@H]43)[C@@H]1CC[C@@H]2O
1.32: fold change [8, 11]
73.7% and 87.5%: viability [1]
inactive: parasite load remaining [1] 113% and 109% | fluorescence ratio [2] 1 | inhibition [3] -4.36% | inhibition [4] -0.87% | fluorescence ratio [5] 0.98 | fold change ([8]; stronger effect = lower value) 0.927 | log fold change Tl+ flux (F380Y) 0.0331 | log fold change Tl+ flux (F380Y/beta1) 0.000378 | log fold change Tl+ flux (F380Y/beta2Delta) 0.0141 | log fold change Tl+ flux (F380Y/beta4) 0.0107 | log fold change Tl+ flux [9] 0.0229 | log fold change Tl+ flux (R275C) -0.0315 | log fold change Tl+ flux (R275C/beta1) 0.00735 | log fold change Tl+ flux (R275C/beta2Delta) -0.0135 | log fold change Tl+ flux (R275C/beta4) -0.0252 | log fold change Tl+ flux (R275C/Slo1WT/beta2) -0.0416
8170: cell count [8, 12]
8800: cell count [8, 13]

C[C@]12CC[C@H](O)CC1=CC[C@@H]1[C@@H]2CC[C@@]2(C)[C@H]1CC[C@]2(C)O
inactive: parasite load remaining [1] 67.4% | fluorescence ratio [2] 1.04 | inhibition [3] -1.19% | inhibition [4] -4.72% | fluorescence ratio [5] 1.02 | log fold change Tl+ flux (F380Y) 0.0283 | log fold change Tl+ flux (F380Y/beta1) 0.0442 | log fold change Tl+ flux (F380Y/beta2Delta) 0.0164 | log fold change Tl+ flux (F380Y/beta4) 0.0285 | log fold change Tl+ flux [9] 0.0157 | log fold change Tl+ flux (R275C) 0.0183 | log fold change Tl+ flux (R275C/beta1) 0.0261 | log fold change Tl+ flux (R275C/beta2Delta) -0.00697 | log fold change Tl+ flux (R275C/beta4) -0.00925 | log fold change Tl+ flux (R275C/Slo1WT/beta2) 0.057
70.8%: viability [1]

CC12CCC(=O)C=C1CC[C@@H]1[C@@H]2CCC2(C)[C@H]1CC[C@]2(C)O (some centres undefined)
inactive: outcome [6] | mean signal [7] 283

C/C1=C\[C@@H](C)C/C=C/[C@H]2[C@@H]3O[C@]3(C)[C@@H](C)[C@H]3[C@H](Cc4c[nH]c5ccccc45)NC(=O)[C@]32C(=O)/C=C/C(=O)[C@@H]1O
inactive: red/green cell ratio (normalised) [10] 0.89
1.11: normalised cell number [10, 14]
1: normalised cell number [10, 15]

N#Cc1cc(I)c(O)c(I)c1
1.08: normalised cell number [10, 14]
inactive: red/green cell ratio (normalised) [10] 1.04
1.12: normalised cell number [10, 15]

CCC(C)C(=O)O[C@@H]1C[C@@]2(C)[C@H](c3ccoc3)OC(=O)CC23OC2(C)OC34[C@H](OC(=O)C(C)C)C3(O)[C@@H](OC(=O)C5(C)OC5C)[C@@]5(C)C[C@]3(O)[C@@](C)([C@H]5CC(=O)OC)C14O2 (some centres undefined)
inactive: red/green cell ratio (normalised) [10] 1.06
1.04: normalised cell number [10, 15]
0.98: normalised cell number [10, 14]
